SW480 rerep = A quantitative high throughput screen for small molecules that induce DNA re-replication in SW480 colon adenocarcinoma cells; SW480 DNA re-replication, Hoechst DNA content imaging, 48 h; Potency, µM (doses to about 46.1 µM), actives largely listed as activators; 340,000 tested, 1.8% active; AID 624297, 2012; further: nearly all actives have a fitted effect of over 55% in size
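SW480 cells exposed to compounds for 48 hr at 37 C, 5% CO2, then Hoechst-stained 40 min. Nuclear DNA content imaged by fluorescence scanning (405 nm excitation, 500-530 nm emission); re-replication scored as increased high-intensity nuclei.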
KB-3-1 tox = qHTS assay for MDR1-selective chemotherapeutics: Primary screen using the parental adenocarcinoma cell KB-3-1 | 400,000 tested, 1.4% active | Potency, µM (top dose mostly 46.1 µM), usual class: cytotoxic | KB-3-1 viability, CellTiter-Glo ATP luminescence, 72 h; further: nearly all actives have a fitted effect of over 60% in size
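KB-3-1 cells, DMEM (no phenol red) + 10% FBS; compound by pin transfer, 72 h, 37 °C. Readout: CellTiter-Glo luminescence after 10 min. Data normalized, curve-fitted.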
IL1B secr inh = qHTS for Inhibitors of Inflammasome Signaling: IL-1-beta AlphaLISA Primary Screen. THP-1 LPS/ATP IL-1B secretion, AlphaLISA, 16 h; hits give low values. activity change, % at 57.5 µM. 360,000 tested, 4.7% active. AID 743279, 2014; in the data active means activity change below about -50%; inconclusive means mostly about -30% to -49%
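THP-1 cells pretreated 1 hr with compounds (up to 57.5 uM final), then stimulated with LPS (250 ng/mL final) plus ATP (1.25 mM final); secreted IL-1B measured by AlphaLISA after 16 hr, decreased signal indicating inhibition.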
KB-V1 cytotox = qHTS assay for MDR1-selective chemotherapeutics: Primary screen using the drug-selected MDR subline cells KB-V1; KB-V1 MDR cells viability, CellTiter-Glo, 72 h; Potency, µM (highest dose often 46.1 µM), hits mostly cytotoxic; 400,000 tested, 3.4% active; AID 1347076, 2019; further: nearly all actives have a fitted effect of over 60% in size
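Cytotoxicity via CellTiter-Glo luminescence after 72 h compound exposure at 37 degrees C. Cells: drug-selected KB-V1 line, DMEM phenol-red free plus 10% FBS. Compounds tested at multiple concentrations; normalized data fitted to concentration-effect curves.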
MCF10A rereplic = A quantitative high throughput screen for small molecules that induce DNA re-replication in MCF 10a normal breast cells; MCF 10A DNA re-replication, Hoechst nuclear intensity, 48 h; Potency, µM (series often up to 46.1 µM), actives largely listed as activators; 350,000 tested, 2.9% active; further: nearly all actives have a fitted effect of over 50% in size
Each line names hits and unclear results; the compound was inactive in the other large screens. In the library only some 9.9% were active in any assay of this set; here they are far more common. Unless noted, the call rests on the fitted dose curve; in most records, active means well fitted curve in the direction sought with a large enough effect; inconclusive means small, poorly fitted or top-dose-only effect, or another doubt; inactive means no such curve, though single readings can be large; an effect the other way counts as inactive or inconclusive.

CCOc1ccc(CCNC(=O)c2cccc(C#N)c2)cc1OCC	KB-V1 cytotox inconclusive
CCOC(=O)C1C(=O)NC(c2ccccc2)=NC1c1ccc(O)c(OC)c1 (stereo unspecified)	none
CCc1nnc(NC(=O)CN2CCCC(C)C2)s1 (stereo unspecified)	none
O=C(c1ccc(-c2cccc(C(F)(F)F)c2)o1)N1CCCCCCC1	KB-V1 cytotox inconclusive, MCF10A rereplic inconclusive
CCOc1ccc(-c2nc(C#N)c(N3CCN(CC)CC3)o2)cc1	none
CCN(CC)c1ncnc2c1ncn2[C@H]1CN(Cc2ccco2)C[C@@H](CO)O1	none (no result: SW480 rerep, MCF10A rereplic)
COc1ccccc1NC(=O)c1cc(Sc2nncn2C)nc2ccccc12	none
CC(C(=O)NCCSCc1cccc(Cl)c1)N(c1ccccc1)S(C)(=O)=O (stereo unspecified)	none
CC(C)c1noc2ncc(C(=O)c3cc(Cl)cc(Cl)c3O)cc12	SW480 rerep inconclusive, KB-3-1 tox inconclusive, KB-V1 cytotox 16µM, MCF10A rereplic inconclusive
COc1ccc(Oc2nc(OC)cc(OC)n2)cc1	none
COC(=O)/C=C/c1ccccc1S(=O)(=O)N(Cc1ccccc1)Cc1ccco1	SW480 rerep 4.1µM, KB-3-1 tox 3.3µM, KB-V1 cytotox 7.3µM, MCF10A rereplic 2.1µM
C=CCNc1nc(C(=O)OC(C)C(=O)c2ccc(C)cc2)cs1 (stereo unspecified)	none
COCCCN(C(=S)Nc1cc(Cl)cc(Cl)c1)C(C)c1ccncc1 (stereo unspecified)	IL1B secr inh -68, KB-V1 cytotox inconclusive, MCF10A rereplic inconclusive
CN(C)c1cc(N/N=C\c2ccccc2)nc(N(C)C)n1	SW480 rerep inconclusive, IL1B secr inh -96.3, KB-V1 cytotox inconclusive
O=S(=O)(c1ccc(Cl)cc1)N1CCN=C1SCc1cccc(Cl)c1	KB-V1 cytotox 20.6µM
COc1ccc(-c2cc3nc(C)n(N)c(=O)c3s2)cc1	KB-3-1 tox inconclusive, KB-V1 cytotox 4.6µM
COc1ccc(NC(=O)Nc2ccc(F)cc2F)c(C)c1	none
Cc1ccc(-n2c(NN)nc3ccccc3c2=O)c(C)c1	none
O=[N+]([O-])c1cccnc1N/N=C/c1ccccc1O	SW480 rerep 0.82µM, KB-3-1 tox 1.84µM, KB-V1 cytotox inconclusive
COc1ccccc1CNC(=O)c1ccc(N2CCOCC2)c([N+](=O)[O-])c1	IL1B secr inh -55
CCOc1ccc(OCCNC(=O)C(NC(=O)c2c(F)cccc2F)C(C)C)cc1 (stereo unspecified)	none
Cn1c(=O)c2[nH]c(C3CCCC3)nc2n(C)c1=O	none
CCN(CC)P(=O)(Nc1ccccc1Br)c1ccc(N(C)C)cc1NC(=O)c1ccco1 (stereo unspecified)	none
O=C(NCc1cccc(Cl)c1)c1ccc(-n2ccnc2)c2ccoc12	none (no result: SW480 rerep, MCF10A rereplic)
Cc1ccccc1-c1csc(C(O)c2ccc(F)c(F)c2)n1 (stereo unspecified)	none (no result: SW480 rerep, MCF10A rereplic)
Cc1[nH]c2ccccc2c1C(=O)CSc1nc2ccccc2[nH]1	SW480 rerep inconclusive, KB-V1 cytotox 21µM, MCF10A rereplic inconclusive
Cc1[nH]c2ccc(C(=O)O)cc2c1C	SW480 rerep 26µM, MCF10A rereplic 23µM
CC(=NNC(=O)c1ccncc1)c1cccc(Br)c1	KB-V1 cytotox inconclusive
Cc1nn(C(=O)c2ccccc2F)c(C)c1S(=O)(=O)N1CCCCCC1	none (no result: SW480 rerep, IL1B secr inh, MCF10A rereplic)
CCN(CC(=O)NC(C)(C)C)C(=O)CCl	SW480 rerep inconclusive, KB-3-1 tox inconclusive, IL1B secr inh -55, KB-V1 cytotox inconclusive
Cc1c(-c2ccccc2)c(-c2ccc(OCCN(C)C)cc2)n2ccccc12	SW480 rerep inconclusive, IL1B secr inh -59, MCF10A rereplic inconclusive
Cc1onc(-c2ccccc2)c1C(=O)N1CCN(Cc2ccccc2)CC1	KB-V1 cytotox 23.1µM
CCOC(=O)C(=O)Cc1nc(OCc2ccccc2)cc(OCc2ccccc2)n1	MCF10A rereplic inconclusive
Cc1ccc2nc(/C(C#N)=C/c3cn[nH]c3-c3ccc(F)cc3)[nH]c2c1	SW480 rerep inconclusive, KB-3-1 tox inconclusive, IL1B secr inh inconclusive, KB-V1 cytotox inconclusive, MCF10A rereplic 13µM
CC(=O)c1cccc(NC(=O)NN2CCN(C)CC2)c1	SW480 rerep 5.8µM
COc1ccc(CN(CC(=O)NCc2ccccc2)C(=O)CCC(=O)Nc2ccccn2)cc1	none
C=C1CCC[C@]2(C)C[C@H]3OC(=O)C(CN4CC(C)OC(C)C4)[C@H]3C[C@@H]12 (stereo partly specified)	SW480 rerep inconclusive, KB-3-1 tox inconclusive, IL1B secr inh -71, MCF10A rereplic inconclusive
CS(=O)(=O)N(CC(=O)N/N=C/c1ccco1)c1ccccc1Br	none
Cc1cc([N+](=O)[O-])ccc1NC(=O)c1csc(C)c1C	KB-3-1 tox inconclusive, KB-V1 cytotox inconclusive
Clc1nc(-c2ccccn2)nc2scc(-c3ccccc3)c12	SW480 rerep inconclusive, KB-3-1 tox inconclusive, IL1B secr inh -60, KB-V1 cytotox 12µM, MCF10A rereplic inconclusive
O=c1cc(-c2ccccc2Cl)oc2c(NS(=O)(=O)c3cc(Cl)cc(Cl)c3O)ccc(O)c12	KB-3-1 tox inconclusive, KB-V1 cytotox 18µM
O=C(Nc1cc(S(=O)(=O)N2CCOCC2)ccc1N1CCCCC1)c1ccccc1Br	IL1B secr inh -59
COCCN(Cc1ccc(OC)cc1)c1c(C)nc2ccc(C(=O)NCCc3c[nH]c4ccccc34)cn12	none (no result: SW480 rerep, MCF10A rereplic)
O=S(=O)(c1ccc(Cl)c(NC(=S)N/N=C/c2ccc(O)cc2)c1)N1CCOCC1	SW480 rerep 18µM, KB-3-1 tox inconclusive, KB-V1 cytotox 21µM, MCF10A rereplic inconclusive
O=[N+]([O-])c1cccc(/C=N/NC2CCS(=O)(=O)C2)c1 (stereo unspecified)	KB-V1 cytotox inconclusive
Cc1ccnc(NC(=S)N2CCN(C)CC2)c1	none (no result: SW480 rerep, IL1B secr inh, MCF10A rereplic)
Cc1ccccc1COc1cccn2c(N(C)C(=O)CCC3CCCC3)c(C)nc12	IL1B secr inh -57 (no result: SW480 rerep, MCF10A rereplic)
CN1CCN(/N=C/c2ccc(N(C)c3ccccc3)cc2)CC1	MCF10A rereplic inconclusive
COc1ccc(CNC(=O)CSc2nnc3c(n2)[nH]c2ccc(F)cc23)cc1	none
O=C1NC[C@H](Cc2ccccc2)N(C[C@@H]2CCCN2C[C@H](Cc2ccccc2)N2C[C@H](Cc3ccccc3)N(CC3CCCCC3)C(=O)C2=O)C1=O	IL1B secr inh -77 (no result: SW480 rerep, MCF10A rereplic)
CCN(CC)CCCNC(=O)c1ccc2c(c1)sc1nc(-c3ccc(C)cc3)cn12	KB-3-1 tox 16µM, KB-V1 cytotox inconclusive (no result: SW480 rerep, IL1B secr inh, MCF10A rereplic)
COc1ccc(C)cc1NC(=O)CN(C)S(=O)(=O)c1ccc2c(c1)CC(C)N2C(C)=O (stereo unspecified)	SW480 rerep inconclusive, KB-V1 cytotox inconclusive
COC(=O)c1cc2c([nH]c1=O)CC(c1ccccc1)CC2=O (stereo unspecified)	KB-V1 cytotox inconclusive (no result: SW480 rerep, IL1B secr inh, MCF10A rereplic)
Cc1ccc2c(c1)c1ncnc(N3CCOCC3)c1n2C	KB-V1 cytotox 23µM, MCF10A rereplic inconclusive
c1csc(CNc2nc(-c3cccs3)nc3ccccc23)c1	MCF10A rereplic inconclusive

Screening data deposited in PubChem by National Center for Advancing Translational Sciences (NCATS).
